Rows were chosen to be rich in hits. Some 2.3% of all compounds tested hit in one or more screens of this group.
ADAM17 inh: inhibits human ADAM17. P78536. recombinant ADAM17, EDANS/DABCYL FRET peptide cleavage. inhibition, % at 6.95 µM. 370,000 compounds, 0.83% hits. AID 720648;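 active = inhibition above the mean of compounds lying between control limits plus 3 SD, set per campaign, cut at about 8.5% in these data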;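 also: 0% = DMSO-only wells as the low control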
proKLK7 act: proKLK7 (human) activation, primary screen; P49862; purified proKLK7, EDANS-DABCYL substrate fluorescence; 100% is mature enzyme control, 0% vehicle; activation, % at 7 µM; 370,000 compounds, 0.9% hits; AID 652039;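 active = activation above the mean of all tested compounds plus 3 SD, computed per campaign excluding outliers beyond control limits, cut at about 13% in these data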
Target sequence (P49862 whole entry, looked up): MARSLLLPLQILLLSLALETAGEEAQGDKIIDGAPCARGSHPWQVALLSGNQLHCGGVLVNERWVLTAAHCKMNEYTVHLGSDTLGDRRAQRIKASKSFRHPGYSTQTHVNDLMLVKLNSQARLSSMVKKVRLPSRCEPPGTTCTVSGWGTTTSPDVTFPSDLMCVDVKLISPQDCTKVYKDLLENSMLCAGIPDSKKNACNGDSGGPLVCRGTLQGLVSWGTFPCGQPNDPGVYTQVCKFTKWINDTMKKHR
V-ATPase pH: yeast V-ATPase proton transport regulation by pHLuorin; S. cerevisiae, pHLuorin cytosolic pH fluorescence; response, % at 10 µM; 350,000 compounds, 0.37% hits; in the data active = response mostly above about 7.3%, no sharp cut-off; inactive = mostly below about 5.4%; also: actives read high
ADAM10 inh: ADAM10 inhibition, QFRET primary screen; inhibition, % at 7 µM; 370,000 compounds, 0.62% hits; O14672; recombinant ADAM10, EDANS/DABCYL FRET peptide cleavage, 3 h;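 active = inhibition above a per-campaign cutoff equal to the mean of compounds falling between control-based bounds plus 3 SD, cut at about 20% in these data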;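 also: 0% = DMSO wells while the 100% control is not disclosed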
ADAM10 confirm: confirmation of inhibitors of human ADAM10; shares compounds with ADAM10 inh; ADAM10 QFRET peptide cleavage, EDANS fluorescence; inhibition, % at 6.95 µM; 2,100 compounds, 1% hits; AID 743208;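 active = inhibition above about 20% chosen separately for each screening run, limit read from the data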;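 also: 0% = DMSO wells and 100% = marimastat wells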
ADAM17 counter: inhibits human ADAM17 in ADAM10 exosite counter-screen; shares compounds with ADAM10 inh; ADAM17 QFRET peptide cleavage, EDANS fluorescence; inhibition, % at 6.95 µM; 2,100 compounds, 0.5% hits; AID 743214;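 active = mean triplicate inhibition above the solvent-only control wells' mean plus 3 SD, cut at about 12% in these data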;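 also: 0% = DMSO wells and 100% = marimastat wells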
ADAM10 counter: counter-screen for ADAM17 exosite inhibitors: inhibitors of human ADAM10; shares compounds with ADAM17 inh; recombinant ADAM10, EDANS/DABCYL FRET peptide cleavage, 3 h; inhibition, % at 6.95 µM; 2,900 compounds, 47% hits;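 active = mean inhibition over the triplicate runs exceeds the activity threshold set in the earlier primary screen, cut at about 20% in these data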;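 also: 0% = DMSO wells and 100% = marimastat wells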
ADAM17 confirm: confirmation of inhibitors of human ADAM17; shares compounds with ADAM17 inh; recombinant ADAM17, EDANS/DABCYL QFRET peptide cleavage; inhibition, % at 6.95 µM; 2,900 compounds, 65% hits; AID 743257;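 active = mean inhibition across replicates above the hit cutoff set in the primary screen, cut at about 8.5% in these data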;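 also: 0% = DMSO wells and 100% = marimastat wells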
Numbers without * were called inactive; / = not tested or not shown.

SMILES	ADAM17 inh	proKLK7 act	V-ATPase pH	ADAM10 inh	ADAM10 confirm	ADAM17 counter	others
Oc1ccc(Cl)cc1-c1cc(-c2cccc(Br)c2)n[nH]1	10.4*	0.4	0.7	24.9*	13.5	4.3	ADAM10 counter=31.3*;ADAM17 confirm=17.5*
Cc1csc(NC(=O)CSc2ccc([N+](=O)[O-])cn2)n1	8.7*	0.3	4.3	11.2	/	/	ADAM10 counter=-0.4;ADAM17 confirm=1.0
COc1ccc(CCN2C(=O)c3[nH]nc(-c4ccccc4O)c3C2c2cccc(Cl)c2)cc1 (stereo not given)	14.0*	-0.1	2.4	36.0*	10.9	5.3	ADAM10 counter=41.3*;ADAM17 confirm=16.8*
Cc1ccc(N2C(=O)c3ccccc3NC2c2ccccc2O)cc1 (stereo not given)	-51.6	-11.5	-2.3	-140.6	/	/
CCc1ccc2c(CN3CCN(S(=O)(=O)c4cccs4)CC3)cc(=O)oc2c1	5.5	-0.6	1.8	20.7*	2.8	0.2
O=C(CCNC(=O)c1ccc(Br)cc1)NNC(=O)COc1ccccc1F	2.5	-0.3	0.0	3.3	/	/
CCOC(=O)c1cccc(NC(=O)CN(C)S(=O)(=O)c2ccc(Br)s2)c1	-0.4	-0.9	/	3.4	/	/
COc1ccc(CCNc2oc(COc3ccc(F)cc3)nc2C#N)cc1	10.0*	0.0	2.4	23.6*	9.7	2.7	ADAM10 counter=32.7*;ADAM17 confirm=18.4*
Cc1noc(C)c1COc1ccc(C(=O)OCC(=O)Nc2ccc3ccccc3c2)cc1	8.8*	-0.7	-8.1	20.5*	8.7	2.7	ADAM10 counter=32.9*;ADAM17 confirm=19.2*
Cc1cc(NC(=O)CCC(=O)N(CC(=O)NC2CCCC2)Cc2ccc(F)cc2)no1	-2.4	-0.1	3.4	2.2	/	/
COc1cccc(NC(=O)NC2CCCCN(Cc3ccccc3C)C2=O)c1 (stereo not given)	-2.2	0.3	/	2.4	/	/
Cc1nn(-c2ccccc2)c2sc(C(=O)N3CCN(C(c4ccccc4)c4ccc(Cl)cc4)CC3)cc12 (stereo not given)	-2.1	-0.6	/	-6.5	/	/
O=c1cc(N2CCN(c3cccc(Cl)c3Cl)CC2)[nH]c(=O)n1C1CCCCC1	-2.1	/	/	1.9	/	/
CCc1ccc(NC(=O)C2=CC(c3cccs3)=NS(=O)(=O)N2C)cc1	18.0*	-0.1	0.3	29.4*	4.6	1.1	ADAM10 counter=22.6*;ADAM17 confirm=12.6*
Cc1ccc(NC(=O)COC(=O)/C(=C/c2cccs2)c2cccs2)cc1S(=O)(=O)N(C)C	15.3*	-0.1	5.2	24.1*	6.6	2.9	ADAM10 counter=11.6;ADAM17 confirm=13.0*
CC(C)NCC(O)c1ccc(NS(C)(=O)=O)cc1 (stereo not given)	-7.0	0.6	-0.6	-13.5	/	/
COC(=O)[C@]12C[C@H](CC(=O)NCc3cccc(C(F)(F)F)c3)C(=O)N(CCc3ccc(OC)c(OC)c3)C1=C[C@H](C(C)C)O[C@@H]2C1CC1	12.7*	0.2	/	22.3*	-0.3	0.0	ADAM10 counter=22.1*;ADAM17 confirm=8.9*
CN(Cc1ccccc1)C(=O)c1ccc(NC(=O)Cc2cccc(NC(=O)C3CCCN(C(=O)CCc4ccccc4)C3)c2)cc1 (stereo not given)	13.6*	1.6	7.2	24.1*	3.1	1.9	ADAM10 counter=24.4*;ADAM17 confirm=13.6*
Cc1cccc(NC(=O)C2CCN(c3nnc(-n4cccc4)s3)CC2)c1C	1.0	0.0	/	6.9	/	/
Cc1ccc(-c2cc(-c3nnc(SCC(=O)Nc4ccc(OCc5ccccc5)cc4)n3N)[nH]n2)cc1	0.6	0.3	/	0.3	/	/
CCCCc1nnn2c1C1c3cc(Br)ccc3CCN1C(=O)C2 (stereo not given)	0.4	0.5	/	-0.7	/	/
Cc1cc(N)ccc1-n1nc2ccccc2n1	-7.9	-0.5	-3.0	-10.2	/	/
CCOC(=O)c1sc(NC(=O)CSc2n[nH]c(CC(C)C)n2)nc1C	8.8*	-1.2	-1.3	27.3*	0.3	-0.1	ADAM10 counter=5.5;ADAM17 confirm=-1.7
CCCCn1c(N)c(N(CCC(C)C)C(=O)c2ccc(N3CCCC3=O)cc2)c(=O)[nH]c1=O	-2.6	-0.3	4.9	63.3*	4.3	2.6
Fc1ccc(NC(=S)Nc2cc(-c3ccccc3)[nH]n2)cc1Cl	5.2	-0.4	0.3	21.6*	10.2	2.7
SMILES	ADAM17 inh	proKLK7 act	V-ATPase pH	ADAM10 inh	ADAM10 confirm	ADAM17 counter	others
COC(=O)[C@]12C[C@H](CC(=O)NCC34CC5CC(CC(C5)C3)C4)C(=O)N(Cc3ccc4c(c3)OCO4)C1=C[C@H](C(C)(C)C)O[C@@H]2C	-3.0	1.3	/	0.1	/	/
C[C@@H]1ON(C)[C@H]2C[C@H]3c4[nH]c5cccc(-c6ccc7c(c6)OCO7)c5c4CCN3C(=O)[C@@H]12	-43.6	-2.8	/	-154.0	/	/
CCc1nc2ccccc2c(C(=O)OCC(=O)Nc2ccc(S(=O)(=O)N3CCOCC3)cc2)c1C	10.0*	0.2	0.5	19.8*	8.5	2.4	ADAM10 counter=20.5*;ADAM17 confirm=12.5*
COc1ccc2c(c1)SCCC2=O	-33.4	-1.7	-5.6	-83.0	/	/
COC(=O)[C@H](C(C)C)N1Cc2nnn(Cc3ccccc3)c2C=CS1(=O)=O	-1.9	-0.6	/	-1.0	/	/
O=C(NCc1cccc(C(F)(F)F)c1)O[C@H]1CC[C@@]23CCCN2C(=O)CCC[C@H]3C1	0.0	/	/	4.1	/	/
CCn1c(NCc2ccccc2NS(=O)(=O)c2ccc(C)cc2)nc2ccccc21	16.1*	-0.8	1.2	27.4*	5.6	2.5	ADAM10 counter=23.6*;ADAM17 confirm=14.9*
O=C(COC(=O)c1ccccn1)Nc1ccc(S(=O)(=O)N2CCOCC2)cc1	-4.8	-0.1	-1.6	-5.6	/	/
COc1ccc(-n2c(SCC(=O)Nc3ccc(Oc4ccccc4)cc3)nnc2-c2ccco2)cc1	2.2	-0.1	/	5.4	/	/
Cc1ccc(C)c(OCc2cc(C(=O)NC(c3ccccn3)C(F)(F)F)no2)c1 (stereo not given)	6.4	-0.6	-0.6	21.0*	4.2	1.6
CCOC(=O)C(Cc1nc(OCc2ccccc2)cc(OCc2ccccc2)n1)=NO	8.8*	0.2	0.4	28.4*	8.7	3.1	ADAM10 counter=23.6*;ADAM17 confirm=12.1*
Nc1ccc2c(c1)Cc1cc(N)c(Cl)cc1-2	12.1*	-0.5	0.1	27.2*	9.0	5.3	ADAM10 counter=-4.8;ADAM17 confirm=4.3
O=C(CN1CCN(Cc2ccccc2Cl)CC1)N/N=C\c1ccccc1F	-3.3	0.3	/	-4.7	/	/
CCOC(=O)/C(=N\Nc1ccc(Cl)cc1)c1csc(Nc2ccccc2)n1	3.5	-0.6	0.0	14.3	/	/
COc1cc(F)cc(-c2ccc3c(c2)c(-c2cccs2)c(-c2cc(OC)cc(OC)c2)n3C)c1	-6.3	0.6	3.5	-7.4	/	/
COc1ccccc1S(=O)(=O)N(C)C[C@@H]1Oc2cc(C#CCC(C)C)ccc2S(=O)(=O)N([C@H](C)CO)C[C@@H]1C	11.4*	-0.4	1.0	26.1*	8.3	3.1	ADAM10 counter=46.3*;ADAM17 confirm=26.5*
O=C(Nc1ccccc1)Nc1cc(OCC(F)(F)F)cc(OCC(F)(F)F)c1	14.5*	-0.5	4.5	31.4*	9.3	2.2	ADAM10 counter=28.0*;ADAM17 confirm=17.4*
Cc1cc(C)n(CCc2nc(-c3ccc(F)cc3)cs2)n1	-2.9	0.0	0.4	-2.8	/	/
CCOC(=O)c1ccc(NC(=O)COC(=O)c2cccc(Oc3ccccc3)c2)cc1	12.7*	-0.1	-0.8	28.1*	8.6	2.7	ADAM10 counter=26.9*;ADAM17 confirm=14.3*
